# Measured values reported in PubChem BioAssay AID2013 (Sanford-Burnham Center for Chemical Genomics, 2009).
# Out of some 290,000 compounds screened, about 370 (0.13%) were called active.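 Rule for the calls: active = spots per cell inhibited over 60%, with over 100 cells counted and total cytoplasm intensity under 500,000; inconclusive = wells with under 100 cells, flagged as likely toxic; inactive = the rest.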 The list comes from a sample in which actives are over-represented; it also holds similar structures and randomly drawn compounds. Potency and affinity values are given separately.
# Biological target: G-protein coupled receptor 55 (Homo sapiens) (UniProt Q9Y2T6)
# Sequence (Q9Y2T6 whole entry, looked up): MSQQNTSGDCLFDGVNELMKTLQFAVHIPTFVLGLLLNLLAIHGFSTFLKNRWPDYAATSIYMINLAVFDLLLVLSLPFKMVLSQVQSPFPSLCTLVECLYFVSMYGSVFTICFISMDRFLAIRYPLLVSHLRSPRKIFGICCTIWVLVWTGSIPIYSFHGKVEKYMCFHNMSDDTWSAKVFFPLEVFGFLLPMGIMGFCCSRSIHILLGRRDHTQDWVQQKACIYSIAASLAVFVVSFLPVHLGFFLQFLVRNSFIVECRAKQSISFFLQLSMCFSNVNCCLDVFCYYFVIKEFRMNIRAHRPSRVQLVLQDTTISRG
# Test: GPR55 antagonists blocking LPI-driven arrestin recruitment, primary screen, imaging, U2OS, beta-arrestin-GFP, LPI agonist (AID 2013);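 note: U2OS cells stably carrying GPR55 and arrestin-GFP stimulated by 5 µM LPI near EC80; imaged beta-arrestin-GFP aggregate spots per cell after agonist stimulation; plate controls were LPI-stimulated DMSO wells for no effect and DMSO wells without LPI for full effect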
# Conditions: U2OS GPR55 beta-arrestin-GFP translocation imaging, LPI antagonism; at 10 µM; stronger effect = higher value
row,Compound,inhibition
1,CC1(C)CC(=O)C(CC(=O)Nc2ccc(S(N)(=O)=O)cc2)=C(O)C1,2.1% (inactive)
2,CC(=O)Nc1ccc(NC(=O)CC23CC4CC(CC(C4)C2)C3)cc1,55.6% (inactive)
3,Cc1ccccc1NC(=O)CSC(N)=O,1.9% (inactive)
4,Cc1cc(C)n(CC(=O)O)c(=O)c1[N+](=O)[O-],1.7% (inactive)
5,COc1ccc(S(=O)(=O)n2nc(OC(=O)c3c(-c4ccccc4Cl)noc3C)cc2N)cc1,-4.9% (inactive)
6,CN(C(=O)c1ccccc1OCc1ccc(Cl)cc1)c1ccccc1,4.2% (inactive)
7,Cc1cccc(C(=O)Oc2ccc(/C=N/NC(=O)c3ccc(O)cc3)cc2)c1,0.3% (inactive)
8,N=c1c(C(=O)NC2CCCC2)cc2c(=O)n3ccccc3nc2n1C1CCCC1,8.6% (inactive)
9,Nc1nc(C23CC4CC(CC(C4)C2)C3)cs1,24.8% (inactive)
10,COc1ccc(/C=C/C(=O)NCc2ccccn2)cc1OC,-3% (inactive)
11,N#CCC(=O)Nc1ccc(C(=O)OCC(=O)Nc2ccccc2-c2ccccc2)cc1,6.7% (inactive)
12,COc1ccc(-c2c(-c3ccc(OCC(=O)NN)cc3O)n[nH]c2C)cc1,-11.9% (inactive)
13,CC1CCCN(C(=O)Cn2nnc(-c3ccccc3F)n2)C1 (configuration not stated),4.4% (inactive)
14,O=C(O)CNS(=O)(=O)c1ccc2c(c1)C(=O)c1cc(S(=O)(=O)NCC(=O)O)ccc1-2,-7.8% (inactive)
15,O=C(NC1CCCC1)C(c1cccnc1)N(C(=O)c1ccco1)c1cccc(F)c1 (configuration not stated),-23.3% (inactive)
16,CCOC(=O)c1c(N)sc(N)c1C(=O)OCC,6.2% (inactive)
17,N#C/C(=C/c1ccc(N2CCOCC2)o1)C(=O)Nc1ccccc1,0.6% (inactive)
18,C=CCNC(=O)C1CCC(=O)N1S(=O)(=O)c1ccc(C)cc1 (configuration not stated),9.3% (inactive)
19,Cc1ccc(NC2=NCC(Cc3ccc(Br)cc3)S2)cc1 (configuration not stated),49% (inactive)
20,O=C1C(Cc2ccc(Br)cc2)SC(=Nc2ccccc2)N1c1ccccc1 (configuration not stated),7.8% (inactive)
21,CN1Cc2c(N3CCOCC3)nc3sc(C(=O)c4ccccc4)c(N)c3c2CC1(C)C,1.2% (inactive)

row,Compound,inhibition
1,COC(=O)c1cc2c(C)c(C)c3ccccn3c-2c1C(=O)OC,12.8% (inactive)
2,COc1ccc2[nH]cc(C=O)c2c1,-7.9% (inactive)
3,COc1cccc(N(C(=O)c2cccs2)c2nc3ccccc3s2)c1,0.2% (inactive)
4,CC(C)(C)OC(=O)[C@H](Cc1ccccc1)NC(=O)c1nc[nH]c1C(=O)N1CCN(C(=O)OC(C)(C)C)CC1,4.7% (inactive)
5,Clc1nc(CN2CCCCC2)nc2sc3c(c12)CCC3,5.2% (inactive)
6,CC(C)(C)n1nnnc1C(c1cccnc1)N(Cc1ccccc1)Cc1cccs1 (configuration not stated),59.7% (inactive)
7,COc1cc(Br)c(-c2sc(Nc3ccccc3)n[n+]2-c2ccccc2)cc1OC,40.4% (inactive)
8,CCOc1ccc(CN2CCN(CC(O)Cn3c4ccccc4c4ccccc43)CC2)cc1 (configuration not stated),79.4% (active)
9,Cc1ccc2c(c1)C1(C(=O)N2C)N2CC3(C)CN1CC(C)(C2)C3=O (configuration not stated),-15.5% (inactive)
10,O=C(CC12CC3CC(CC(C3)C1)C2)NC(Cc1ccccc1)C(=O)O (configuration not stated),10.7% (inactive)
11,Nc1c2c(nn1-c1ccc(F)cc1)CSC2,-2.1% (inactive)
12,O=C(NCc1ccc2c(c1)OCO2)c1nc(Cn2cc([N+](=O)[O-])cn2)no1,-20% (inactive)
13,Cc1cc(SCC(=O)N/N=C/c2ccc(O)cc2O)nc2ccccc12,13.8% (inactive)
14,O=C(NCc1ccccn1)c1ccc(CNS(=O)(=O)c2cccc(C(F)(F)F)c2)cc1,3.1% (inactive)
15,Fc1ccc(NC(=S)NC2CCN(Cc3ccccc3)CC2)cc1,28.1% (inactive)
16,CSCCNC(=O)c1ccc2nc(C3CCCCC3)oc2c1,4.5% (inactive)
17,Cc1ccc(OCc2cn3cccnc3n2)cc1,12.3% (inactive)
18,O=C(O)CNS(=O)(=O)c1ccc(F)cc1,0.5% (inactive)
19,CCOC(=O)c1cc(C#N)c(Oc2ccccc2OC)nc1-c1ccccc1,18.2% (inactive)
20,CC(C)C(=O)Nc1ccc(N2CCN(c3ccc(F)cc3)CC2)cc1,7.7% (inactive)
21,OCC[C@@H]1C[C@H](O)[C@@H](O)[C@]2(Cc3ccccc3O2)O1,-2.3% (inactive)

row,Compound,inhibition
1,c1ccc(-c2nc(-n3ccnc3)nc(-n3ccnc3)n2)cc1,4.8% (inactive)
2,Cc1ccc(NC(=O)c2cc(S(=O)(=O)N3CCc4ccccc43)cn2C)cc1,6.1% (inactive)
3,CCOC(=O)C1=C(C)NC(=O)NC1c1ccc(Br)o1 (configuration not stated),-4% (inactive)
4,CCCN1C2CCCC1CC(NC(=O)c1cc(OC)cc(OC)c1)C2 (configuration not stated),4.9% (inactive)
5,COc1ccc2c(c1)[nH]c1c(N3CCSCC3)ncnc12,-7.3% (inactive)
6,CN(CC(=O)Nc1cccc(F)c1)C(=O)c1cc(S(=O)(=O)N(C)C)ccc1N1CCCC1,13.5% (inactive)
7,CCCOC(=O)c1ccc(Oc2c(-c3ccc(O)cc3O)n[nH]c2C)cc1,36.9% (inactive)
8,N#CC1=C2N=C(N)c3ccccc3N2C2=C(C(=O)CCC2)C1c1ccc(Cl)cc1 (configuration not stated),86.9% (inactive)
9,CN(c1ccccc1)S(=O)(=O)c1ccc(NC(=O)C2CCCCC2C(=O)O)cc1 (configuration not stated),45.5% (inactive)
10,Cc1cc(N)n2nc(C)c(-c3ccccc3)c2n1,-2.4% (inactive)
11,NC(=O)C1(N2CCCCC2)CCN(C2CC(=O)NC2=O)CC1 (configuration not stated),9.8% (inactive)
12,Cc1cc(C(F)(F)F)nc(-n2cc(-c3ccccc3)nn2)n1,7.4% (inactive)
13,CCN(CC1COc2ccccc2O1)C(=S)NCCCN(C)C (configuration not stated),5.9% (inactive)
14,Cc1ccc(/C=N/NC(=O)c2nnn(-c3nonc3N)c2C(C)C)s1,4% (inactive)
15,CN1CCN(CCCNC(=O)c2ccc(/C=C3\Sc4ccccc4N(Cc4ccc(F)cc4)C3=O)cc2)CC1,6.1% (inactive)
16,N=C1SCC(=O)N1c1ncc(Cc2cccc(Cl)c2)s1,98.9% (active)
17,COc1ccc(NC(=O)N2CCN(c3cccc(C(F)(F)F)c3)CC2)cc1,12.5% (inactive)
18,CCOc1ccc(-n2nc3c(=O)[nH]nc(C)c3c2C)cc1,7.8% (inactive)
19,CC(=O)Nc1ccccc1Oc1ccccc1,-4.1% (inactive)
20,Cc1ccc(-c2nc(NCc3ccco3)c3ccccc3n2)cc1,7.7% (inactive)
